Source: PubChem BioAssay (NCATS)
Records with an inconclusive call do not appear. Activity calls are given as the source filed them. Unless noted, calls come from the whole dose curve; as a rule, active = well fitted curve in the direction sought with a large enough effect; inconclusive = small, poorly fitted or top-dose-only effect, or another doubt; inactive = no such curve, though single readings can be large; an effect the other way counts as inactive or inconclusive.

Experiments:
[1] = Nrf2 qHTS screen for inhibitors: Validation (AID 493153; active = well fitted inhibition curve with a large enough effect in the main read-out, with a control signal flat, not every such curve was filed as active; for activity change, negative = inhibition: % of control where 0% means no effect); conditions: A549 ARE-Fluc reporter, 18-24 h; viability change: measured here: cytotoxicity max response; luciferase luminescence, at 46.1 µM (top of the series)
How it was run: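 Concentration-response test in A549 ARE_Fluc reporter cells (5% FBS OPTI-MEM), compound exposure 18-24 h at 37°C, 5% CO2. Cell viability measured first by CellTiter-Fluor fluorescence; ARE-driven luciferase luminescence then measured as Nrf2 activity.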

[2] = molecular target: Galactokinase (Homo sapiens) (UniProt P51570); assay: qHTS Validation Assay for Inhibitors of Human Galactokinase (GALK) (AID 493189); conditions: purified human GALK enzyme activity, qHTS 7-point titration; series mostly up to 57.5 µM; note: 0% is about no effect
Galactokinase (Homo sapiens), sequence (P51570 whole entry, looked up): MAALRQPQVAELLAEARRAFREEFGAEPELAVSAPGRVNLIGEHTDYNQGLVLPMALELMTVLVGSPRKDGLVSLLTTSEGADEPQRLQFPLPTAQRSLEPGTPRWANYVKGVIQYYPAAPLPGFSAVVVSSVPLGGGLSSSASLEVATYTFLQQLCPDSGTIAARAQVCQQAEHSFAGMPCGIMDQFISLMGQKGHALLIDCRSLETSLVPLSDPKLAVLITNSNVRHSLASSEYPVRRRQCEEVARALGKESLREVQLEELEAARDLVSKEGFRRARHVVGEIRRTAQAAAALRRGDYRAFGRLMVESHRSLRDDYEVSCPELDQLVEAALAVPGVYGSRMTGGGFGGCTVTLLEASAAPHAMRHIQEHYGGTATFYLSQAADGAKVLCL
How it was run: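 Luminescence from leftover ATP (Kinase-Glo Plus, 10 min) served as read-out after a 1 h room-temperature reaction of 5 nM GALK, 100 uM galactose and 35 uM ATP at pH8.0.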

[3] = molecular target: ATP-dependent 6-phosphofructokinase (Trypanosoma brucei brucei) (UniProt O15648); assay: qHTS Assay to Find Inhibitors of T. brucei phosphofructokinase: hit validation (AID 492961);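 note: luminescence reports ADP formed as PFK phosphorylates fructose-6-phosphate with ATP; % is set by controls: 0 for no effect and ±100 for the full control effect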; conditions: T. brucei PFK, ADP-Glo luminescence; series mostly up to 51.4 µM
ATP-dependent 6-phosphofructokinase (Trypanosoma brucei brucei), sequence (O15648 whole entry, looked up): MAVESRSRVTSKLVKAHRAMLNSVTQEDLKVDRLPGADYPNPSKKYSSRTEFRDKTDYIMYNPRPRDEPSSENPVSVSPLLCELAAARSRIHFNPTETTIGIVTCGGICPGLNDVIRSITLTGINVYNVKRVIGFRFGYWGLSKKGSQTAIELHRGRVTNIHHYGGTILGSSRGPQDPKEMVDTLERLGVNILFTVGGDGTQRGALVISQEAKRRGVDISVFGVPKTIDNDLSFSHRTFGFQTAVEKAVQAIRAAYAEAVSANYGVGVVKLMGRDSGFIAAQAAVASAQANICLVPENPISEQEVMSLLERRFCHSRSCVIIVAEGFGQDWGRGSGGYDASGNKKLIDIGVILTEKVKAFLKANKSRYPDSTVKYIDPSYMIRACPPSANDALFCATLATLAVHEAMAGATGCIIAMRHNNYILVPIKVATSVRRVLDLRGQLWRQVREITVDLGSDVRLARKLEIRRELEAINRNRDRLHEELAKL
How it was run: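 Compounds titrated; %activity normalized to 0x and 1x enzyme controls, curve-fitted. Readout: ADP-Glo luminescence after 45 min room-temperature reaction of 1.25 nM PFK, 0.1 mM ATP, 0.5 mM F6P, pH 8.0.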

3D7 = assay: qHTS profiling for inhibitors of Plasmodium falciparum proliferation (AID 504749); note: nearly all actives have a fitted effect of over 60% in size; note: potency is the fitted concentration of half-maximal effect; conditions: P. falciparum in erythrocytes, SYBR Green DNA, 72 h; series mostly up to 28.7 µM
How it was run: (§1)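 SYBR Green fluorescence (ex 485 nm, em 535 nm) reports parasite DNA after 72 h compound exposure of infected red cells at 0.3% parasitemia, 2.5% hematocrit; signal normalized to 0.29 uM artemisinin and vehicle wells.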

CP211 = assay: as above; conditions: P. falciparum in erythrocytes, SYBR Green DNA, 72 h; series mostly up to 28.7 µM
How it was run: as §1

CP247 = assay: as above; conditions: P. falciparum in erythrocytes, SYBR Green DNA, 72 h; series mostly up to 28.7 µM
How it was run: as §1

CP256 = assay: as above; conditions: P. falciparum in erythrocytes, SYBR Green DNA, 72 h; series mostly up to 28.7 µM
How it was run: as §1

CP268 = assay: as above; conditions: P. falciparum in erythrocytes, SYBR Green DNA, 72 h; series mostly up to 28.7 µM
How it was run: as §1

Dd2 = assay: as above; conditions: P. falciparum in erythrocytes, SYBR Green DNA, 72 h; series mostly up to 28.7 µM
How it was run: as §1

ECU = assay: as above; conditions: P. falciparum in erythrocytes, SYBR Green DNA, 72 h; series mostly up to 28.7 µM
How it was run: as §1

FAB9 = assay: as above; conditions: P. falciparum in erythrocytes, SYBR Green DNA, 72 h; series mostly up to 28.7 µM
How it was run: as §1

PC15 = assay: as above; conditions: P. falciparum in erythrocytes, SYBR Green DNA, 72 h; series mostly up to 28.7 µM
How it was run: as §1

PC49 = assay: as above; conditions: P. falciparum in erythrocytes, SYBR Green DNA, 72 h; series mostly up to 28.7 µM
How it was run: as §1

W2 = assay: as above; conditions: P. falciparum in erythrocytes, SYBR Green DNA, 72 h; series mostly up to 12.8 µM
How it was run: as §1

[4] = molecular target: 3',5'-cyclic-AMP phosphodiesterase 4B (Homo sapiens) (UniProt Q07343); assay: qHTS Assay for Inhibitors of PDE-IV (AID 607; active = well fitted activation curve with a large enough effect in the main read-out, with a control signal flat, not every such curve was filed as active; note: potency is the fitted concentration of half-maximal effect); conditions: HEK293 ACTOne CNG channel cells, membrane potential fluorescence; series mostly up to 22.9 µM
3',5'-cyclic-AMP phosphodiesterase 4B (Homo sapiens), sequence (Q07343 whole entry, looked up): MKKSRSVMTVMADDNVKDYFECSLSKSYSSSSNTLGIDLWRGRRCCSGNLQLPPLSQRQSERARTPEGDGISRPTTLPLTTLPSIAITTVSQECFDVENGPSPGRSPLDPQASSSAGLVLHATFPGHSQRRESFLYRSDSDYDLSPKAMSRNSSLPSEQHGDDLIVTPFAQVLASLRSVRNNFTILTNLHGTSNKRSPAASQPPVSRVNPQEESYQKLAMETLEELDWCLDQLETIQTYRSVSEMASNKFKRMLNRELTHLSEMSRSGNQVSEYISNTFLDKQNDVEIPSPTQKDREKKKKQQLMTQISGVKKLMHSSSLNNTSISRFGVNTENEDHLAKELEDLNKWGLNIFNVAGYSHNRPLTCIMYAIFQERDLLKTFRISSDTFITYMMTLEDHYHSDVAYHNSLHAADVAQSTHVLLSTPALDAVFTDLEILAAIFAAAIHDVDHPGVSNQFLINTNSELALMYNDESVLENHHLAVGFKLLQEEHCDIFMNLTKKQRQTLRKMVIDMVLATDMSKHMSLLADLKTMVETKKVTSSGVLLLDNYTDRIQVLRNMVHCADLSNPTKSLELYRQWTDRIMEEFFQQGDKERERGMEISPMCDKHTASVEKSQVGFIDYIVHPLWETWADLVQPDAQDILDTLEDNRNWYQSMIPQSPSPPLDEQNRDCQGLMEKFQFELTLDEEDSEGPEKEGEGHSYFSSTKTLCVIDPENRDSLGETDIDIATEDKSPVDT
How it was run: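 Live HEK293 cells with a modified cyclic nucleotide-gated (CNG) channel report intracellular cAMP via membrane-potential dye fluorescence (ex 535/em 590 nm). Endogenous PDE-IV was targeted. Compounds were tested at up to 22.9 uM final; RO 20-1724 100 uM served as control.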

[5] = molecular target: Pyruvate kinase PKM (Homo sapiens) (UniProt P14618); assay: qHTS Assay for Activators of Human Muscle Pyruvate Kinase (AID 954; active = well fitted curve in the direction sought with a large enough effect, not every such curve was filed as active;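 note: 0% = uninhibited enzyme and -100% = no enzyme or full thiadiazolimine inhibition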); conditions: purified human muscle pyruvate kinase, luciferase-coupled luminescence, 1 h; series mostly up to 57.5 µM
Pyruvate kinase PKM (Homo sapiens), sequence (P14618 whole entry, looked up): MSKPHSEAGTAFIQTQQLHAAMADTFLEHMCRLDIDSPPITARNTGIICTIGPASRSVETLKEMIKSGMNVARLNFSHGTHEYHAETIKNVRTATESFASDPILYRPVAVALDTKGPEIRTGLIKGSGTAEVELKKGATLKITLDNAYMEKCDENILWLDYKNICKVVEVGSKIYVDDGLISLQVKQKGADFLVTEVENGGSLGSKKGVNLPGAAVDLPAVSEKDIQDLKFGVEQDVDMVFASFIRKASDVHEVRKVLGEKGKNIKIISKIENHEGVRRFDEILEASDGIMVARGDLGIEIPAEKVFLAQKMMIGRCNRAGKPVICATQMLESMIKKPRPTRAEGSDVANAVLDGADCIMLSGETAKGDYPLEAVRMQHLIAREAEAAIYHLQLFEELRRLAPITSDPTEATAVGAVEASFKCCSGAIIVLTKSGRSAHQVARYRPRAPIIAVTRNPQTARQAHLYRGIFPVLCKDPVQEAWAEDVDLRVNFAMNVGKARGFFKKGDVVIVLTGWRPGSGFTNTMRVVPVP
How it was run: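 Screening used highly purified human pyruvate kinase M2 under submaximal activity, with PEP at its Km and ADP below Km. After an hour at room temperature, ATP was read by luciferase luminescence.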

[6] = molecular target: Alpha-galactosidase A (Homo sapiens) (UniProt P06280); assay: Counterscreen for Glucocerebrosidase Inhibitors: qHTS Assay for Human alpha-Galactosidase at pH 4.5 (AID 992); conditions: purified enzyme, fluorogenic substrate; series mostly up to 76.9 µM; note: 0% is about no effect
Alpha-galactosidase A (Homo sapiens), sequence (P06280 whole entry, looked up): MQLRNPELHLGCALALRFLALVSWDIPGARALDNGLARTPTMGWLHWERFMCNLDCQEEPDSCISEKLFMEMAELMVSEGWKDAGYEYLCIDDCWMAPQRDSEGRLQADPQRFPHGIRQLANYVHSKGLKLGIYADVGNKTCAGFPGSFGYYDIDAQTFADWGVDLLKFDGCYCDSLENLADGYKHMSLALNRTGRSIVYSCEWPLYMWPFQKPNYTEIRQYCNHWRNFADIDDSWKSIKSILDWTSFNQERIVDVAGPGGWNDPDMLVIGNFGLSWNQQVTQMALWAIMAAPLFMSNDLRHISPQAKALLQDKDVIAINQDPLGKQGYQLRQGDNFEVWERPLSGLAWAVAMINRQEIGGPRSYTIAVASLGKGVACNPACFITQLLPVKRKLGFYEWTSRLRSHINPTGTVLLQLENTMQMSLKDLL
How it was run: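 Each compound is preincubated briefly with 2 nM enzyme before substrate addition (80 uM); plates then sit 20 min at ambient temperature, are quenched with 1M NaOH/1M glycine, and read fluorometrically.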

[7] = molecular target: alpha-glucosidase (Oryza sativa, rice) (UniProt Q653V4); assay: Counterscreen for Glucocerebrosidase Inhibitors: qHTS Assay for Rice alpha-Glucosidase at pH 5.0 (AID 997); conditions: rice alpha-glucosidase enzyme activity; series mostly up to 76.9 µM;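 note: 0% = full activity with enzyme and -100% = basal without enzyme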
How it was run: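 Endpoint fluorogenic assay at pH 5.0: compounds (0.7 nM to 77 uM) titrated against 4 nM rice enzyme and 400 uM 4-MU-alpha-glucoside for 20 min at room temperature; NaOH/glycine stop, read ex 365/em 440 nm, Hill-fitted AC50.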

[8] = qHTS assay to identify inhibitors of the type 1 interferon - major histocompatibility complex class I in skeletal muscle: Counter screen cell viability and HiBit confirmation (AID 1347412); conditions: iHSKM muscle cells + IFN-b, HiBiT or CellTiter-Glo, 24 h; for activity change, negative = inhibition: at 45.9 µM (top of the series); note: potency is the fitted concentration of half-maximal effect; for activity change, negative = inhibition: % is set by controls: 0 for no effect and ±100 for the full control effect; for all read-outs here: nearly all actives have a fitted effect of over 60% in size
How it was run: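 Duplicate plates, pinned identically: one read for HiBiT-tagged endogenous HLA-B luminescence, the other for ATP-content viability via CellTiter Glo. Cells were genome-engineered human myoblasts given 4 ng/ml IFN-b; compounds 12-pt, 1:3 from 46 uM final; 24 hr exposure.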

[9] = qHTS drug screen for cell cycle checkpoint inhibitors in PARPi-resistant BRCA-mutant ovarian cancer cell lines. (AID 1963452; calls by dose curve; note: potency is the fitted concentration of half-maximal effect); conditions: PEO1/OlaR viability, CellTiter-Glo luminescence, 96 h; for Z-AUC: stronger effect = lower value
How it was run: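 PEO1, PEO4 and PEO1/OlaR ovarian cancer cells, 600 per well, exposed 96 h at 37C to a dilution series. Viability read by CellTiter-Glo luminescence, normalized to DMSO and empty wells; activity summarized as Z-AUC.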

[10] = measured here: PEO1 parental Z-AUC

C[C@H]1C2Cc3ccc(O)cc3[C@]1(C)CCN2CC1CC1
-0.82%: viability change [1]
inactive: outcome [1] | outcome [2]

CC12CCC3C(CCC4=C(O)C(=O)CCC43C)C1CCC2=O (stereo not drawn)
0.774%: viability change [1]
inactive: outcome [1]

CC(C)(O)C1C2OC(=O)C1[C@]1(O)C[C@H]3O[C@]34C(=O)O[C@H]2[C@]14C (stereo partly drawn) (tested in a mixture with another compound)
inactive: Potency [3] | Potency (3D7) | Potency (CP211) | Potency (CP247) | Potency (CP256) | Potency (CP268) | Potency (Dd2) | Potency (ECU) | Potency (FAB9) | Potency (PC15) | Potency (PC49) | Potency (W2)

CN1CCC23CCCC[C@H]2C1Cc1ccc(O)cc13 (stereo partly drawn)
inactive: outcome [2]

CCN(CC)C(=O)N[C@@H]1C[C@@H]2c3cccc4[nH]cc(c34)C[C@H]2N(C)C1
inactive: Potency [3] | Potency (3D7) | Potency (CP247) | Potency (CP268) | Potency (ECU) | Potency (FAB9) | Potency (PC15) | Potency (PC49)
active: Potency (CP211) 3.38 µM | Potency (CP256) 2.24 µM | Potency (Dd2) 3.98 µM | Potency (W2) 1.69 µM

COc1cc(C=C(C#N)C#N)cc(O)c1O
inactive: Potency [4] | outcome [5] | outcome [6] | outcome [7]

NCC#Cc1ccccc1
inactive: Potency [4] | outcome [5] | outcome [6] | outcome [7]

CCC1/C=C/C=CCC(C)C(O)[C@@](C)(O)C(=O)C(C)C(O)C(C)C(=O)C(C)C(O)C(C)C=CC(=O)O[C@H]2C(C)C(CC1)O[C@]1(CCC(C)C(CC(C)O)O1)C2C (stereo partly drawn)
inactive: activity change, negative = inhibition ([8]; HiBiT) -31.9% | activity change, negative = inhibition ([8]; Viability) -23.7%

O=C1/C(=C\c2ccccc2)C[C@@]2(O)[C@H]3Cc4ccc(O)c5c4[C@@]2(CCN3CC2CC2)[C@H]1O5
active: Potency ([8]; HiBiT) 3.52 µM

CC[C@@H](CO)NC(=O)[C@H]1C=C2c3cccc4c3c(cn4C)C[C@H]2N(C)C1
inactive: Potency [4]

CCCCN1C2CCC1CC(OC(c1ccc(F)cc1)c1ccc(F)cc1)C2 (stereo not drawn)
inactive: outcome [5] | outcome [6] | outcome [7]

C[C@@H]1CC[C@@]2(OC1)O[C@H]1C[C@H]3[C@@H]4CC=C5C[C@@H](O[C@@H]6O[C@H](CO)[C@@H](O[C@@H]7O[C@@H](C)[C@H](O)[C@@H](O)[C@H]7O)[C@H](O)[C@H]6O[C@@H]6O[C@@H](C)[C@H](O)[C@@H](O)[C@H]6O)CC[C@]5(C)[C@H]4CC[C@]3(C)[C@H]1[C@@H]2C
-0.496: Z-AUC ([9]; measured here: PEO4 Z-AUC)
inactive: Z-AUC [9] 0.183
active: Potency ([8]; HiBiT) 22.2 µM | Potency ([8]; Viability) 17.6 µM
-0.31: Z-AUC [9, 10]

CCCN(CCC)C(=O)Cc1c(-c2ccc(Cl)cc2)nc2c(Cl)cc(Cl)cn12
active: Potency [4] 2.51 µM
inactive: outcome [5] | outcome [6] | outcome [7]

C#CCN(C)C(C)Cc1ccccc1 (stereo not drawn)
inactive: outcome [2]

NNCc1cccc(O)c1
inactive: Potency [4] | outcome [5] | outcome [6] | outcome [7]

COc1ccc2c(c1O)-c1cccc3c1C(C2)N(C)CC3 (stereo not drawn)
inactive: outcome [2]

C/C1=C/C[C@@H](/C(C)=C/c2csc(C)n2)OC(=O)C[C@H](O)C(C)(C)C(=O)[C@H](C)[C@@H](O)[C@@H](C)CCC1
-2.71: Z-AUC [9, 10]
inactive: activity change, negative = inhibition ([8]; Viability) -15.3%
-2.82: Z-AUC ([9]; measured here: PEO4 Z-AUC)
active: Potency [9] 0.0195 µM

CCCC[N+]1(C)C2CC(OC(=O)C(CO)c3ccccc3)CC1C1OC12 (stereo not drawn)
inactive: Potency [3] | Potency (3D7) | Potency (CP211) | Potency (CP247) | Potency (CP256) | Potency (CP268) | Potency (Dd2) | Potency (ECU) | Potency (FAB9) | Potency (PC15) | Potency (PC49) | Potency (W2)

Oc1ccc2c3c1O[C@H]1[C@@H](O)CC[C@@]4(O)C(C2)N(CC2CCC2)CCC314 (stereo partly drawn)
inactive: Potency [3] | Potency (3D7) | Potency (CP211) | Potency (CP247) | Potency (CP256) | Potency (CP268) | Potency (Dd2) | Potency (ECU) | Potency (FAB9) | Potency (PC15) | Potency (PC49) | Potency (W2)

C[C@H]1OC[C@@H](C[N+](C)(C)C)O1
inactive: outcome [5] | outcome [6] | outcome [7]

CNC(C)[C@@H](O)c1ccc(O)cc1 (stereo partly drawn)
inactive: Potency [3] | Potency (3D7) | Potency (CP211) | Potency (CP247) | Potency (CP256) | Potency (CP268) | Potency (Dd2) | Potency (ECU) | Potency (FAB9) | Potency (PC15) | Potency (PC49) | Potency (W2)
